This passage reports survival results from PubChem BioAssay AID463173 (ICCB-Longwood Screening Facility, Harvard Medical School, 2010).

About 4,300 (8.3%) of roughly 52,000 compounds were called active. Rule as the data show it: active = survival mostly below about 52% (no sharp cut-off); inactive = mostly above about 56%. This excerpt belongs to a sample that is enriched for actives.

The subject of this assay is DeltatarO mutant. Put plainly: growth inhibition of S. aureus wild type versus tarO mutant, primary screen, teichoic acid synthesis inhibitors, RN4220, OD600 (AID 463173). The settings on record: OD600, 18 h, active compounds read low, screened at 18.75 µg/mL (by protocol).
For the molecule `Cc1ccc(NC(=O)Cn2c(=O)n(-c3ccc(CC(=O)NCC4CCCO4)cc3)c(=O)c3ccccc32)cc1` (stereo not drawn), the survival is 95% (inactive).

As to `CCOC(=O)c1cnc2ccc(OC)cc2c1Nc1cccc(C(C)=O)c1`, the survival is 9% (active).

Regarding `Cn1nc(C(=O)N2CCN(c3ccc(Cl)cc3)CC2)c2c1-c1ccccc1S(=O)(=O)C2`, the survival was 51% (inactive).

For the molecule `Cc1cccc(N2CCN(CCCNC(=O)c3sc4ncccc4c3-n3cccc3)CC2C)c1` (stereo not drawn), the survival is 105% (inactive).

On to `CC(=O)C1=C(c2cccc([N+](=O)[O-])c2)N(C(C)=O)n2c(nnc2-c2ccc(C)cc2)S1`, for which the survival was 89% (inactive).

Consider `Cc1nc2c(-c3ccccc3)c(C)nn2c(C)c1CCC(=O)NCc1ccc(F)cc1`, for which the survival is 94% (inactive).

On to `Cc1cccc(C)c1Nc1c(-c2cccs2)nc2ncccn12`, for which the survival is 76% (inactive).

Consider `O=C(CSc1nnc(-c2ccccc2F)o1)Nc1cccc(C(F)(F)F)c1`, for which the survival was 54% (inactive).

As for `CCOC(=O)CSc1nc2sc3c(c2c(=O)n1Cc1ccccc1)CCC(C(C)(C)C)C3` (stereo not drawn), the survival is 61% (inactive).

In the case of `CCOc1ccc(CCNC(=O)c2nnc(Cc3ccc(Cl)cc3Cl)o2)cc1OCC`, the survival was 83% (inactive).

With `Cn1c(SCC(=O)N2CCCc3ccccc32)nnc1-c1ccccc1N`, the survival is 92% (inactive).

Consider `Cn1ccc2cc(S(=O)(=O)N3CCN(C(=O)Nc4ccc(F)cc4F)CC3)ccc21`, for which the survival was 70% (inactive).

As for `O=C(Nc1cccc(F)c1)C1CCCN(S(=O)(=O)c2cccc3cccnc23)C1` (stereo not drawn), the survival is 70% (inactive).

With `Cc1ccc2[nH]cc(C(c3ccccc3)c3ccc(Cl)s3)c2c1` (stereo not drawn), the survival was 10% (active).

Take `Cc1nn(-c2ccccc2)c2sc(C(=O)Nc3ccc(Cl)cc3Cl)cc12`: the survival is 71% (inactive).

In the case of `Cc1nn(-c2ccccc2)c2sc(C(=O)N/N=C/c3ccccc3)cc12`, the survival was 110% (inactive).

With `CC1=C(c2ccc(C)c(C)c2)S(=O)(=O)N(Cc2ccc(C(=O)NCc3ccc(C)cc3)cc2)C1=O`, the survival was 92% (inactive).

For the molecule `NC(CSC1CCCCO1)C(=O)O` (stereo not drawn), the survival is 73% (inactive).

Take `Cc1ccc(OCC(=O)Nc2ccc(Cl)c(-c3nc4ccccc4[nH]3)c2)cc1C`: the survival was 43% (active).

`CC1=C(C(=O)Nc2cccc(C(F)(F)F)c2)C2(CCCCCC2)OC1=O`: the survival is 32% (active).

In the case of `CCc1ccc(S(=O)(=O)Nc2cccc(-c3ccc(OC)nn3)c2)s1`, the survival is 76% (inactive).

For the molecule `Fc1ccccc1N1CCN(c2nnc(C(F)(F)F)c3nnn(Cc4ccccc4)c23)CC1`, the survival is 78% (inactive).

As for `Nc1nc(N)c(S(=O)(=O)c2ccccc2)c(Nc2ccc(Br)cc2)n1`, the survival is 44% (active).
